Assay [1] is described as follows: inhibitors of TNFa-induced NFkB p65 translocation, primary screen, imaging, HUVEC, MLSMR starter and 10KST1 sets (AID 438;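 active means inhibition above 20% together with a positive visual image hit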;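 further: compound added about 3h40 before a 20 min TNFalpha stimulation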;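 on inhibition: signal is the nuclear over cytoplasmic p65 intensity ratio per well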). The settings on record: HUVEC TNFa-induced p65 nuclear translocation; cell count: measured here: nuclei count (cytotoxicity indicator), at 2.08 µM; inhibition: at 2 µM, stronger effect = higher value, 0% TNFa-plus-vehicle, 100% no-TNFa wells.
A short description of assay [2]: inhibitors of mutant huntingtin aggregation, primary screen, imaging, exon1htt(103Q)mCFP cells, high-content imaging (AID 483;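 active means visual image review flags a hit and inhibition of aggregation exceeds 20%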;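 further: compound exposure lasted 3 days before fixation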;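 on nuclei count: percent of the per-plate median nuclei count of sample wells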). The settings on record: exon1htt(103Q)mCFP cell line, aggregate imaging, at 2 µM; inhibition of aggregation: stronger effect = higher value; nuclei count: measured here: cell count, toxicity.
The nature of assay [3]: inhibitors of E-selectin induction by TNFa, primary screen, imaging, HUVEC, immunofluorescence, MLSMR starter and 10KST1 sets (AID 487;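 active means visually confirmed hit in the image check and inhibition above 20%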;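 on inhibition: signal is fraction of cell area covered by stained E-selectin grains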;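 on nuclei count: 100% = median nuclei count of all wells on the same plate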). The settings on record: HUVEC TNFalpha-induced E-selectin immunofluorescence imaging, at 2 µM; inhibition: stronger effect = higher value; nuclei count: measured here: cell number, toxicity.
In assay [4] the target is Voltage-gated potassium channel subunit beta-2 (Rattus norvegicus) (UniProt P62483). The assay is described as follows: KvBeta enzyme negative modulators, primary screen, biochemical, NADPH fluorescence (AID 622;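 active means fluorescence slope higher than the sample average by over 3 SD, cut at about -0.22 in these data, passing the limit was not always enough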;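 further: slope of raw intensity against log time taken from 70 to 1610 s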). The settings on record: recombinant KvBeta, 4-cyanobenzaldehyde reduction, at 10 µM, stronger effect = higher value.
Voltage-gated potassium channel subunit beta-2 (Rattus norvegicus), sequence (P62483 whole entry, looked up): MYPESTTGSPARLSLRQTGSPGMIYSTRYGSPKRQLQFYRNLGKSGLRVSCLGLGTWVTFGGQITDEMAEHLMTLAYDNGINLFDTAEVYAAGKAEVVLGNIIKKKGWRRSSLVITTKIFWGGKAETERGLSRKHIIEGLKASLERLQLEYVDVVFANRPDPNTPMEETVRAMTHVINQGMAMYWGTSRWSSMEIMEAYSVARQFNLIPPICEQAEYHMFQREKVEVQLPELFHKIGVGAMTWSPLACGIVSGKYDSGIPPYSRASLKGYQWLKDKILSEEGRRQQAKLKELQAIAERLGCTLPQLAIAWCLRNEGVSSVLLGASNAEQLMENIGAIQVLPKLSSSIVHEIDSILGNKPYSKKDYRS
Assay [5] shares this target. Briefly: KvBeta positive modulators, primary screen, biochemical, NADPH fluorescence (AID 623;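 active means NADPH fluorescence slope more negative than the mean of all samples by about 3 SD, 99.7% confidence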;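 further: fluorescence intensity change per second fitted from 20 to 320 s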). The settings on record: Recombinant KvBeta, NADPH fluorescence decrease slope, 10 min; at 10 µM; stronger effect = lower value.
For assay [6], the target named is Alpha-2C adrenergic receptor (Homo sapiens) (UniProt P18825). The assay is described as follows: modulators of alpha2C/GIRK thallium flux, primary screen, cell-based, HEK293 alpha2C/GIRK1/2 (AID 624;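 active means fluorescence slope after compound addition differing from the mean of all screened samples at 99.7% confidence, in either direction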;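 further: slope of fluorescence ratio to pre-addition baseline per second over 15 to 24 s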). The settings on record: thallium flux BTC fluorescence, at 10 µM, actives lie on both sides.
Alpha-2C adrenergic receptor (Homo sapiens), sequence (P18825 whole entry, looked up): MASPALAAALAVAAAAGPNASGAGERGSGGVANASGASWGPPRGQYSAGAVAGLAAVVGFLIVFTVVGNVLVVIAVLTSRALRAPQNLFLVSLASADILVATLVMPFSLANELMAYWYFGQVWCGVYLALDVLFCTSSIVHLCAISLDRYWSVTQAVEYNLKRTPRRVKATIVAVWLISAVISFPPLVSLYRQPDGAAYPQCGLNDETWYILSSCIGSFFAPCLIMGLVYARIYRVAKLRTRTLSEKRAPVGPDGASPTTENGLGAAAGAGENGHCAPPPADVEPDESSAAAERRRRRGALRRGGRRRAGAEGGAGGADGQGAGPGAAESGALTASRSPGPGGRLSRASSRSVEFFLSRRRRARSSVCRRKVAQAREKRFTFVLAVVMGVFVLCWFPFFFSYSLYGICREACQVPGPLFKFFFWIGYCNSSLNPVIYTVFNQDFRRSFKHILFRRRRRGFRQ
Assay [7] can be described thus: inhibitors of Sendai virus-induced IRF3 signaling, primary screen, TLR/RLR signaling modifier project, cell-based, Sendai virus stimulus, luciferase, 10K MLSCN set (AID 602276;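 active means inhibition at or above 50% at 10 µM; inactive means inhibition below 50%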;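 further: firefly luciferase from ISG56 promoter only with Renilla not read in this screen; 0% = Sendai virus plus DMSO and 100% = medium plus DMSO without virus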). The settings on record: HEK293 RL24 IRF3 luciferase reporter, at 10 µM, stronger effect = higher value. A general note: Reporter assays use an easily measured gene product as a stand-in for the process of interest.

A short description of assay [8]: inhibitors of poly I:C-induced TLR3 signaling, primary screen, cell-based, poly I:C stimulus, luciferase, 10K MLSCN set (AID 602277). The settings on record: HEK293-TLR3 RL24 IRF3 luciferase reporter, at 10 µM, stronger effect = higher value.

The source made the active and inactive calls.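 How the source made its calls, unless noted: active means inhibition of the reporter signal at or above 50%; inactive means inhibition below 50%.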

As for `Cn1cccc1Cc1nnc(SCC(=O)Nc2ccccc2F)n1-c1ccc(F)cc1`, the cell count in assay [1] was determined as 878. In addition, the inhibition in assay [1] was -2.3% (inactive); in assay [3], -44.3% (inactive); in assay [7], 5.41% (inactive); in assay [8] it was 24.9% (inactive). The inhibition of aggregation in assay [2] is -8.8% (inactive). Further, the nuclei count in assay [2] worked out at 108%; in assay [3] it was 113%. Besides, the fluorescence slope in assay [4] was -0.561 (inactive). The NADPH fluorescence slope in assay [5] is -8.8e-05 (inactive). Further, the slope in assay [6] was 0.00608 (inactive).
On to `CS(=O)(=O)c1ccc2nc(NC(=O)c3cccs3)sc2c1`, for which the cell count in assay [1] came out at 351. In addition, the inhibition is -2.9% (inactive) in assay [1], 3.9% (inactive) in assay [3], -10.7% (inactive) in assay [7] and -21.1% (inactive) in assay [8]. For the same molecule, in assay [2], the inhibition of aggregation is 4.4% (inactive). Besides, the nuclei count in assay [2] is 105%; in assay [3], 104%. Moreover, the fluorescence slope in assay [4] was -0.487 (inactive). Further, the NADPH fluorescence slope in assay [5] was -5.8e-05 (inactive). Also, the slope in assay [6] is 0.00673 (inactive).
Turning to `Fc1ccc(Cn2nnc(-c3ccc(CN4CCOCC4)cc3)n2)cc1`, the cell count in assay [1] worked out at 299. Besides, the inhibition was 4.3% (inactive) in assay [1], 9.3% (inactive) in assay [3], -2.6% (inactive) in assay [7] and -37.2% (inactive) in assay [8]. The inhibition of aggregation in assay [2] is 11.5% (inactive). The nuclei count in assay [2] was 102%; in assay [3], 117%. In addition, the fluorescence slope in assay [4] was -0.44 (inactive). Further, the NADPH fluorescence slope in assay [5] was -1.1e-05 (inactive). In assay [6], the slope was 0.00406 (inactive).
As to `O=C1C(Cl)=C(NCC2CCCO2)C(=O)N1CCc1ccccc1` (centres undefined), the cell count in assay [1] came to 711. The inhibition in assay [1] was -10% (inactive); in assay [3], 27.8% (inactive); in assay [7] it was -53.6% (inactive); in assay [8], -108% (inactive). In addition, the inhibition of aggregation in assay [2] is 9.2% (inactive). Besides, the nuclei count in assay [2] turned out to be 102%; in assay [3], 107%. The fluorescence slope in assay [4] is -0.448 (inactive). In assay [5], the NADPH fluorescence slope is 1.5e-05 (inactive). Moreover, the slope in assay [6] was 0.00576 (inactive).
`O=[n+]1cc(-c2ccc(F)cc2)n([O-])c2c1CCC2`: the cell count in assay [1] is 391. Besides, the inhibition in assay [1] was 6.5% (inactive); in assay [3] it was -70% (inactive); in assay [7] it was 5.02% (inactive); in assay [8] it was 15.4% (inactive). Further, in assay [2], the inhibition of aggregation was 8.8% (inactive). Moreover, the nuclei count in assay [2] was 103%; in assay [3], 108%. In assay [4], the fluorescence slope is -0.587 (inactive). In addition, the NADPH fluorescence slope in assay [5] was 3.3e-05 (inactive). For the same molecule, the slope in assay [6] is 0.00589 (inactive).
As to `CCOC(=O)C1CCN(S(=O)(=O)c2cccc(-c3csc(C)n3)c2)CC1`, in assay [1], the cell count was found to be 234. Moreover, the inhibition in assay [1] is 4.4% (inactive); in assay [3] it was 32.4% (inactive); in assay [7], 14.1% (inactive); in assay [8], 2.04% (inactive). Also, the inhibition of aggregation in assay [2] was 8.1% (inactive). The nuclei count in assay [2] is 97.1%; in assay [3], 89%. In addition, the fluorescence slope in assay [4] is -0.433 (inactive). The NADPH fluorescence slope in assay [5] is -0.000124 (inactive). The slope in assay [6] was 0.0037 (inactive).
`c1ccc(CCn2nnnc2CN2CCN(C3CCCC3)CC2)cc1`: the cell count in assay [1] was 290. In addition, the inhibition in assay [1] is -15.4% (inactive); in assay [3] it was -40.7% (inactive); in assay [7] it was -0.279% (inactive); in assay [8] it was 20.4% (inactive). For the same molecule, the inhibition of aggregation in assay [2] was -9.3% (inactive). Further, the values for the nuclei count in assay [2] and in assay [3] were 112% and 118%, respectively. Further, in assay [4], the fluorescence slope was -0.604 (inactive). Moreover, in assay [5], the NADPH fluorescence slope is -4.3e-05 (inactive). For the same molecule, the slope in assay [6] is 0.0058 (inactive).
For `COC(=O)c1[nH]c2c(c1C)C(=O)CC(c1cc(OC)ccc1OC)C2` (centres undefined), in assay [1], the cell count worked out at 546. Further, the inhibition in assay [1] was -4.2% (inactive); in assay [3] it was -36.2% (inactive); in assay [7], 38.3% (inactive); in assay [8], 21.5% (inactive). Besides, the inhibition of aggregation in assay [2] is 30.2% (inactive). Also, the nuclei count amounted to 81% in assay [2] and 114% in assay [3]. In addition, the fluorescence slope in assay [4] is -0.573 (inactive). Also, in assay [5], the NADPH fluorescence slope was -1.2e-05 (inactive). Besides, in assay [6], the slope is 0.00652 (inactive).
For the molecule `CC(=O)c1cc(-c2ccc(F)cc2)n(CCC(=O)Nc2cc(C)[nH]n2)c1C`, the cell count in assay [1] was determined as 360. Further, the inhibition in assay [1] was 0% (inactive); in assay [3], 0% (inactive); in assay [7], 4.04% (inactive); in assay [8], 25.9% (inactive). In addition, the inhibition of aggregation in assay [2] was -4.1% (inactive). Also, the nuclei count in assay [2] was 102%; in assay [3], 118%. For the same molecule, the fluorescence slope in assay [4] was -0.507 (inactive). In addition, in assay [5], the NADPH fluorescence slope was -3.1e-05 (inactive). In addition, the slope in assay [6] was 0.00525 (inactive).
On to `O=c1c2cc(N3CCOCC3)ccc2[nH]c(=S)n1CCCN1CCCCC1`, for which the cell count in assay [1] stood at 522. Further, the inhibition in assay [1] is 6.2% (inactive); in assay [3], -2.6% (inactive); in assay [7], -10.1% (inactive); in assay [8] it was 23.3% (inactive). Besides, in assay [2], the inhibition of aggregation is -8.5% (inactive). Moreover, the nuclei count in assay [2] was 121%; in assay [3], 106%. Further, the fluorescence slope in assay [4] is -0.0837 (active). In addition, the NADPH fluorescence slope in assay [5] is 8.7e-06 (inactive). Also, the slope in assay [6] was 0.00508 (inactive).
Take `CCn1c(SCc2nc3ccccc3c(=O)[nH]2)nnc1-c1cccnc1`: in assay [1], the cell count came out at 628. The inhibition in assay [1] was -11.9% (inactive); in assay [3] it was -66.6% (inactive); in assay [7] it was 21.2% (inactive); in assay [8] it was 25% (inactive). Besides, the inhibition of aggregation in assay [2] was -9.6% (inactive). Further, the nuclei count was 107% in assay [2] and 114% in assay [3]. Moreover, in assay [4], the fluorescence slope is -0.525 (inactive). The NADPH fluorescence slope in assay [5] was 7.8e-06 (inactive). The slope in assay [6] is 0.00487 (inactive).
For the molecule `COc1ccc(-c2nc(C#N)c(NCCCN(C)C)o2)cc1OC`, the cell count in assay [1] was 713. The inhibition in assay [1] was -9.1% (inactive); in assay [3], -8.3% (inactive); in assay [7], 1.52% (inactive); in assay [8], 33.3% (inactive). Besides, the inhibition of aggregation in assay [2] was -8.5% (inactive). In addition, the nuclei count in assay [2] came to 99.3%; in assay [3], 98.4%. Also, in assay [4], the fluorescence slope is -0.222 (active). In addition, the NADPH fluorescence slope in assay [5] was -1.8e-06 (inactive). Also, the slope in assay [6] is 0.00305 (inactive).
`CCc1nnc(NC(=O)CSc2nnc(-c3ccc(OC)cc3)n2C)s1`: the cell count in assay [1] was determined as 648. Also, the inhibition in assay [1] is 14.3% (inactive); in assay [3], 5.4% (inactive); in assay [7], 12.5% (inactive); in assay [8], 20.1% (inactive). Further, the inhibition of aggregation in assay [2] is 21.9% (inactive). Besides, the nuclei count is 66.3% in assay [2] and 112% in assay [3]. Further, the fluorescence slope in assay [4] is -0.609 (inactive). Also, in assay [5], the NADPH fluorescence slope is -3e-05 (inactive). In assay [6], the slope was 0.00434 (inactive).
Consider `Nn1c(SCC(=O)NC2CCCCC2)nnc1-c1ccc(Cl)cc1`, for which the cell count in assay [1] stood at 376. For the same molecule, the inhibition was 0.7% (inactive) in assay [1], -114% (inactive) in assay [3], 14.6% (inactive) in assay [7] and 19% (inactive) in assay [8]. Also, the inhibition of aggregation in assay [2] was -1.9% (inactive). The nuclei count was 106% in assay [2] and 108% in assay [3]. Moreover, in assay [4], the fluorescence slope was -0.472 (inactive). For the same molecule, the NADPH fluorescence slope in assay [5] is 6.9e-06 (inactive). Also, the slope in assay [6] is 0.00502 (inactive).

As usually defined, the inhibition is the change of the read-out against control, counted positive when it falls.

These data come from PubChem BioAssay.
